# Results: PMC5700166
# Tests used:
# Assay in all cases: protein-binding microarray (PBM); PBM: ~300 nM protein, 6 mM HEPES pH 7.8, 80 mM KCl, 0.5 mM EDTA, 0.5 mM EGTA, 6% glycerol, 35 ng/ul poly-dIdC, 1% milk, 1 h, room temperature; Ap Aiptasia and Nv Nematostella (sea anemones) / Co Capsaspora / Aq Amphimedon (sponge) / Dm Drosophila / Hu human; RHD is the Rel homology domain; high values mean tight binding
# Details in all cases: dsDNA, one strand shown
# GST-Ap-NF-kB RHD = target: T1, GST-Ap-NF-kB RHD (Exaiptasia pallida (Aiptasia), UniProt A0A913YAJ5 2-422)
# T1 sequence: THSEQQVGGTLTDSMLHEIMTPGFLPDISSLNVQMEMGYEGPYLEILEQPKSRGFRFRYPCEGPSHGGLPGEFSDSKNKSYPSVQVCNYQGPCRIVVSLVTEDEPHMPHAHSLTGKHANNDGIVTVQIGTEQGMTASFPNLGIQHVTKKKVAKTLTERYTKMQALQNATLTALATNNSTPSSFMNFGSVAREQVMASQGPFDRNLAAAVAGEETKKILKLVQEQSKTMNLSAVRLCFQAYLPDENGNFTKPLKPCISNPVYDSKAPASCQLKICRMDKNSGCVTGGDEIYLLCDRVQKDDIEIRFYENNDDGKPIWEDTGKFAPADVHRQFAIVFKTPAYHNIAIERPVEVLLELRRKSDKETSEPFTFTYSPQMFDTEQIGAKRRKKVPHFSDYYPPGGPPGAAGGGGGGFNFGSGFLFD
# [1] = target: T2, GST-Nv-NF-kB (Cys allele) (Nematostella vectensis, UniProt E5G601 2-411)
# T2 sequence: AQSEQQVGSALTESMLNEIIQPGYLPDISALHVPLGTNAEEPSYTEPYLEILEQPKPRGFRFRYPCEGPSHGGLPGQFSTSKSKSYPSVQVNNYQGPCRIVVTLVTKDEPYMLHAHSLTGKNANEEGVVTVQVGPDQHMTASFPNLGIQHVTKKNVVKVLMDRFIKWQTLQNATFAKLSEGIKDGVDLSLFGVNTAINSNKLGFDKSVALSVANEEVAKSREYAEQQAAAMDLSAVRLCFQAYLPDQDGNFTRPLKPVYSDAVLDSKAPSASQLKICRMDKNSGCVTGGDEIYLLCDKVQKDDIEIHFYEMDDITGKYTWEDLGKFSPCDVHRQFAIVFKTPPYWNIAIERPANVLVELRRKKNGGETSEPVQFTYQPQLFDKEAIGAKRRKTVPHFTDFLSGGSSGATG
# GST-Co-NF-kB = target: T3, GST-Co-NF-kB (Capsaspora owczarzaki, UniProt F1ARL5 200-546)
# T3 sequence: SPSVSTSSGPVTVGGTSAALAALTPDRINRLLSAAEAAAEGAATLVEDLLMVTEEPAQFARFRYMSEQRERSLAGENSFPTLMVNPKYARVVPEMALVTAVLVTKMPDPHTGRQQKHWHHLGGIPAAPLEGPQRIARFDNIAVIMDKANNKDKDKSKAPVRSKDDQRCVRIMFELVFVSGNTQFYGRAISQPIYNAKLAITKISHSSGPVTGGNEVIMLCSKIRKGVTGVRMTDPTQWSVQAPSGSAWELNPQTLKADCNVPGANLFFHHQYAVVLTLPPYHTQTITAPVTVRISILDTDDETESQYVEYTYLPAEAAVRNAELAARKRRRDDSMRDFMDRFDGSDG
# GST-Dm-Relish = target: T4, GST-Dm-Relish (Drosophila melanogaster, UniProt Q94527 99-473)
# T4 sequence: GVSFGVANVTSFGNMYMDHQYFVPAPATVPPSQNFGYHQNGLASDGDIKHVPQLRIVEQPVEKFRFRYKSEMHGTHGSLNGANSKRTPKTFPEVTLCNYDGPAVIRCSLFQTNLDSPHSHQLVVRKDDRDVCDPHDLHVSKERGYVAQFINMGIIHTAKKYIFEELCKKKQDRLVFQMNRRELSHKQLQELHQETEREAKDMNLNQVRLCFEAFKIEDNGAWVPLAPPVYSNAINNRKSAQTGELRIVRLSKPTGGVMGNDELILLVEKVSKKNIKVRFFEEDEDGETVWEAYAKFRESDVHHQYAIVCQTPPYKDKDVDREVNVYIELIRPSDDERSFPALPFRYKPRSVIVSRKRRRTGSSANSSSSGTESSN
# GST-Aq-NF-kB = target: T5, GST-Aq-NF-kB (Amphimedon queenslandica, UniProt A9Y5G7 2-389)
# T5 sequence: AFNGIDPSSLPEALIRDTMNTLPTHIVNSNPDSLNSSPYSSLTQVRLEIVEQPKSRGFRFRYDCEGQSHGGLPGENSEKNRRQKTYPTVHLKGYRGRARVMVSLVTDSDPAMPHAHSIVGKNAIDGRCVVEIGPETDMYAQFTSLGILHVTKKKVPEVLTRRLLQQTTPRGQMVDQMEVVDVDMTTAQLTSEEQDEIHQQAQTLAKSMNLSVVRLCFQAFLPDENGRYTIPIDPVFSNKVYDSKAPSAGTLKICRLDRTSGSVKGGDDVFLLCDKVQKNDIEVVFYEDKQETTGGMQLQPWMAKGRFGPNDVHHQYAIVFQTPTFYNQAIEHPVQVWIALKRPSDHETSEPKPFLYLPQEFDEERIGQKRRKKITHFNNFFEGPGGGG
Sequence,binding signal (GST-Ap-NF-kB RHD),binding signal [1],binding signal (GST-Co-NF-kB),binding signal (GST-Dm-Relish),binding signal (GST-Aq-NF-kB)
CCGATTAACATCAGGGGGTAGAATGATGTTAATCGGGTCTTGATTCGCTTGACGCTGCTG,4.45 z-score,2.63 z-score,7.1 z-score,2.13 z-score,3.38 z-score
CCGATTAACATCAGGGAATATTATGATGTTAATCGGGTCTTGATTCGCTTGACGCTGCTG,5.06 z-score,5.86 z-score,3.81 z-score,3 z-score,5.75 z-score
CCGATTAACATCAGGGAAAACGATGATGTTAATCGGGTCTTGATTCGCTTGACGCTGCTG,2.75 z-score,3.95 z-score,3.39 z-score,1.18 z-score,2.74 z-score
CCGATTAACATCAGGGTATTACCTGATGTTAATCGGGTCTTGATTCGCTTGACGCTGCTG,4.39 z-score,6.02 z-score,1.57 z-score,5.28 z-score,7.69 z-score
CCGATTAACATCAACCCCGTTTCTGATGTTAATCGGGTCTTGATTCGCTTGACGCTGCTG,1.51 z-score,1.29 z-score,1.63 z-score,1.65 z-score,2.24 z-score
CCGATTAACATCACCAAAACCCCTGATGTTAATCGGGTCTTGATTCGCTTGACGCTGCTG,4.76 z-score,3.55 z-score,1.32 z-score,6.02 z-score,3.55 z-score
CCGATTAACATCAGGGAAAACACTGATGTTAATCGGGTCTTGATTCGCTTGACGCTGCTG,3.49 z-score,4.89 z-score,4.18 z-score,5.1 z-score,6.06 z-score
CCGATTAACATCAGGGGATCCACTGATGTTAATCGGGTCTTGATTCGCTTGACGCTGCTG,7.41 z-score,5.27 z-score,2.76 z-score,9.75 z-score,6.81 z-score
CCGATTAACATCAGGGGGGGTACTGATGTTAATCGGGTCTTGATTCGCTTGACGCTGCTG,5.04 z-score,3.45 z-score,4.54 z-score,5.04 z-score,4.67 z-score
CCGATTAACATCAAGTACCCCCATGATGTTAATCGGGTCTTGATTCGCTTGACGCTGCTG,4.72 z-score,2.7 z-score,4.36 z-score,2.25 z-score,2.6 z-score
CCGATTAACATCAAACAAACCCCTGATGTTAATCGGGTCTTGATTCGCTTGACGCTGCTG,4.35 z-score,3.42 z-score,1.74 z-score,3.06 z-score,3.95 z-score
CCGATTAACATCAAAAATCACCCTGATGTTAATCGGGTCTTGATTCGCTTGACGCTGCTG,2.67 z-score,2.98 z-score,2.5 z-score,7.81 z-score,3.84 z-score
CCGATTAACATCATACCCCCCCATGATGTTAATCGGGTCTTGATTCGCTTGACGCTGCTG,4.97 z-score,2.65 z-score,5.26 z-score,3.98 z-score,3.92 z-score
CCGATTAACATCAGGGTGTTTTATGATGTTAATCGGGTCTTGATTCGCTTGACGCTGCTG,2.75 z-score,2.67 z-score,1.55 z-score,3.11 z-score,4.69 z-score
CCGATTAACATCAGGGATCACCCTGATGTTAATCGGGTCTTGATTCGCTTGACGCTGCTG,3.86 z-score,2.9 z-score,1.02 z-score,6.12 z-score,5.65 z-score
CCGATTAACATCACTTTTTCCCATGATGTTAATCGGGTCTTGATTCGCTTGACGCTGCTG,2.03 z-score,3.6 z-score,4.08 z-score,1.51 z-score,1.99 z-score
CCGATTAACATCAGGGGTGGGAATGATGTTAATCGGGTCTTGATTCGCTTGACGCTGCTG,2.31 z-score,2.09 z-score,3.75 z-score,2.17 z-score,2.94 z-score
CCGATTAACATCACTACTTTCCCTGATGTTAATCGGGTCTTGATTCGCTTGACGCTGCTG,3.07 z-score,3.89 z-score,3.41 z-score,1.63 z-score,3.68 z-score
CCGATTAACATCAGGACTGTCCCTGATGTTAATCGGGTCTTGATTCGCTTGACGCTGCTG,4.85 z-score,5.38 z-score,1.21 z-score,3.04 z-score,7.35 z-score
CCGATTAACATCAAGAATTCCCGTGATGTTAATCGGGTCTTGATTCGCTTGACGCTGCTG,4.85 z-score,6.36 z-score,4.23 z-score,4.9 z-score,5.46 z-score
CCGATTAACATCAGGGATTTTCATGATGTTAATCGGGTCTTGATTCGCTTGACGCTGCTG,5.23 z-score,4.83 z-score,1.61 z-score,6.05 z-score,5.16 z-score
CCGATTAACATCAAAAATCCCGATGATGTTAATCGGGTCTTGATTCGCTTGACGCTGCTG,3.79 z-score,3.94 z-score,1.91 z-score,6.2 z-score,4.05 z-score
CCGATTAACATCACGTTCCCCCCTGATGTTAATCGGGTCTTGATTCGCTTGACGCTGCTG,6.32 z-score,5.07 z-score,9.5 z-score,4.11 z-score,4.43 z-score
CCGATTAACATCAGGGTAAAACCTGATGTTAATCGGGTCTTGATTCGCTTGACGCTGCTG,1.98 z-score,3.16 z-score,1.9 z-score,3.45 z-score,6.02 z-score
CCGATTAACATCAAATTTTCCCATGATGTTAATCGGGTCTTGATTCGCTTGACGCTGCTG,3.65 z-score,5.18 z-score,5.19 z-score,1.94 z-score,4.45 z-score
CCGATTAACATCACTGGGAAAACTGATGTTAATCGGGTCTTGATTCGCTTGACGCTGCTG,1.79 z-score,2.36 z-score,5.25 z-score,1.48 z-score,1.81 z-score
CCGATTAACATCAACGTATTCCCTGATGTTAATCGGGTCTTGATTCGCTTGACGCTGCTG,3.17 z-score,2.78 z-score,2.86 z-score,1.41 z-score,1.85 z-score
